According to PubChem BioAssay (NCATS):
Inconclusive results are not listed. Activity calls are given as the source filed them. Unless noted, calls come from the whole dose curve; as a rule, active = well fitted inhibition curve with a large enough effect; inconclusive = small, poorly fitted or top-dose-only effect; inactive = no such curve, though single readings can be large or run the other way.

Assay: qHTS assay for measurement of the activity of small molecule inhibitors on Zika virus induced Caspase-3 activity in human astrocytoma cells (AID 1224859);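 note: plate controls were ZIKV-infected untreated cells for no effect and uninfected cells for full effect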
Settings: SNB-19 ZIKV-induced caspase-3/7, luminescence, 6 h; series mostly up to 45.7 µM; activity change, negative = inhibition: at the top concentration
How it was run: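 Percent inhibition of virus-induced caspase-3/7 signal is calculated against uninfected and ZIKV-infected control cells. Cells are SNB-19, infected at 2 FFU/cell for 6 h after 1 h compound exposure.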

With O=c1[nH]c(=S)[nH]c(-c2ccccc2)c1Cc1c(O)ccc2ccccc12 as the compound, how does the “activity change, negative = inhibition” value read?
The value was 0.172% (inactive).

For C=C1C[C@@]23CC[C@H]4[C@@](C)(CCC[C@@]4(C)C(=O)O)[C@@H]2CC[C@]1(O)C3, which “activity change, negative = inhibition” value is on record?
The value was 1.92% (inactive).

With CCCn1c(=O)c2[nH]c(C3CCCC3)nc2n(CCC)c1=O as the compound, how does the “activity change, negative = inhibition” value read?
Its value is -15.9% (inactive).

Which “activity change, negative = inhibition” value does the source give for O=c1cc(-c2ccccc2)[nH]c2nc(Cl)ccc12 here?
Its value is 11.9% (inactive).

Which “activity change, negative = inhibition” value does the source give for O=C1NC(=O)c2cc(Nc3ccccc3)c(Nc3ccccc3)cc21 here?
The value was 6.61% (inactive).

For NC(=O)CNCCC(c1ccccc1)c1ccccc1, which “activity change, negative = inhibition” value is on record?
The value was -15.7% (inactive).

With COc1ccccc1N1CCN(CCN(C(=O)c2ccc(F)cc2)c2ccccn2)CC1 as the compound, how does the “activity change, negative = inhibition” value read?
Its value is 4.18% (inactive).

For CC#CCOC(=O)c1c(C)nc2sc3c(c2c1N)CCC(O)C3 (stereo unspecified), which “activity change, negative = inhibition” value is on record?
Its value is 17.5% (inactive).

For Nc1ccc2c3c(cccc13)C(=O)NC2=O, which “activity change, negative = inhibition” value is on record?
The value was 102% (inactive).

With O=C(N[C@@H](Cc1ccccc1)C(=O)CCl)OCc1ccccc1 as the compound, how does the “activity change, negative = inhibition” value read?
Its value is 238% (inactive).

For O=C(O)C1=CCCN(CCON=C(c2ccccc2)c2ccccc2)C1, which “activity change, negative = inhibition” value is on record?
The value was 2.2% (inactive).

For CCCn1c(=O)c2[nH]c(-c3ccc(S(=O)(=O)O)cc3)nc2n(CCC)c1=O, which “activity change, negative = inhibition” value is on record?
Its value is -3.2% (inactive).

For O=C(O)Cc1c[nH]c2ccc(O)cc12, which “activity change, negative = inhibition” value is on record?
The value was -9.75% (inactive).

Which “activity change, negative = inhibition” value does the source give for Clc1nccc2c1ccc1ccccc12 here?
The value was -1.88% (inactive).

Which “activity change, negative = inhibition” value does the source give for O=C(O)/C=C/c1ccc(O)c(O)c1 here?
Its value is -4.93% (inactive).

For O=C(O)Cc1ccc(O)c(O)c1, which “activity change, negative = inhibition” value is on record?
The value was -1.91% (inactive).

Which “activity change, negative = inhibition” value does the source give for NCCCCN=C(N)N here?
The value was -2.44% (inactive).

For Cc1cccc(C)c1OCC(N)C(C)C (stereo unspecified), which “activity change, negative = inhibition” value is on record?
The value was -5.74% (inactive).

With CNc1cc(NS(=O)(=O)c2ccc(N)cc2)nc(NC)n1 as the compound, how does the “activity change, negative = inhibition” value read?
Its value is 2.46% (inactive).

For C#CC(N)CCC(=O)O (stereo unspecified), which “activity change, negative = inhibition” value is on record?
The value was -6.35% (inactive).

With Nc1ccc(-c2nc3ccc(-c4nc5ccc(N)cc5[nH]4)cc3[nH]2)cc1 as the compound, how does the “activity change, negative = inhibition” value read?
The value was -2.87% (inactive).

Which “activity change, negative = inhibition” value does the source give for CN[C@H](CC(=O)O)C(=O)O here?
Its value is -2.66% (inactive).

Which “activity change, negative = inhibition” value does the source give for CCCCCCCCCC[Si](C)(C)CCC(=O)NC(Cc1ccc(C)cc1)c1ccccc1 (stereo unspecified) here?
Its value is -4.37% (inactive).

Which “activity change, negative = inhibition” value does the source give for c1ccc2c(c1)CCC[C@H]2Nc1nc2ccccc2[nH]1 here?
The value was -6.67% (inactive).

Which “activity change, negative = inhibition” value does the source give for C[C@H](O)C(=O)C1=Nc2c(nc(N)[nH]c2=O)NC1 here?
Its value is -5.21% (inactive).

With c1ccc(CN2CCC3(CCCc4ccccc43)CC2)cc1 as the compound, how does the “activity change, negative = inhibition” value read?
Its value is 1.23% (inactive).

For CC(C)NC[C@H](O)COc1cccc2ccccc12, which “activity change, negative = inhibition” value is on record?
The value was -2.13% (inactive).

For C[C@H]1CC2C3CCC4=CC(=O)C=C[C@]4(C)[C@@]3(Cl)[C@@H](O)C[C@]2(C)[C@@]1(O)C(=O)CO (stereo partly specified), which “activity change, negative = inhibition” value is on record?
Its value is 2.33% (inactive).

Which “activity change, negative = inhibition” value does the source give for OC1(c2ccc(Cl)cc2)CCN(Cc2c[nH]c3ccccc23)CC1 here?
The value was 5.6% (inactive).

For NC(Cc1cccc(-c2ccccc2CP(=O)(O)O)c1)C(=O)O (stereo unspecified), which “activity change, negative = inhibition” value is on record?
Its value is 9.29% (inactive).

With CN1Cc2sccc2C(c2ccc(O)c(O)c2)C1 (stereo unspecified) as the compound, how does the “activity change, negative = inhibition” value read?
The value was 5.49% (inactive).

With CC(O)C(O)[C@H]1CNc2nc(N)[nH]c(=O)c2N1 (stereo partly specified) as the compound, how does the “activity change, negative = inhibition” value read?
The value was -1.22% (inactive).

With COc1ccc2c(c1)c(CC(=O)O)c(C)n2Cc1ccc(Cl)cc1 as the compound, how does the “activity change, negative = inhibition” value read?
The value was -0.339% (inactive).

With Cn1c(=O)c2[nH]c(-c3ccc(S(=O)(=O)O)cc3)nc2n(C)c1=O as the compound, how does the “activity change, negative = inhibition” value read?
Its value is 2.39% (inactive).

Which “activity change, negative = inhibition” value does the source give for C[C@@]1(C2CCCC2)Cc2cc(OCC(=O)O)c(Cl)c(Cl)c2C1=O here?
Its value is -5.12% (inactive).

For CC(=O)/C(C)=N/O, which “activity change, negative = inhibition” value is on record?
The value was -7.84% (inactive).

Which “activity change, negative = inhibition” value does the source give for CN1CCCC1CCOC(C)(c1ccccc1)c1ccc(Cl)cc1 (stereo unspecified) here?
Its value is 21.2% (inactive).

For CC(C)Cn1c(=O)n(C)c(=O)c2[nH]cnc21, which “activity change, negative = inhibition” value is on record?
Its value is -6.09% (inactive).

Assay: Natriuretic polypeptide receptor (hNpr1) antagonism - Pilot counterscreen GloSensor control cell line (AID 1347045; calls by dose curve; note: potency is the fitted concentration of half-maximal effect; for activity change, negative = inhibition: % is set by controls: 0 for no effect and ±100 for the full control effect)
Settings: HEK293 cGMP GloSensor cells, SNP-stimulated luminescence, 20 min; series mostly up to 38.3 µM; activity change, negative = inhibition: at the top concentration
How it was run: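 HEK293 cells carrying the GloSensor cGMP sensor (GIP/pGS-40F) were loaded with 2% GloSensor reagent for 2 h, exposed to compounds for 30 min, and then stimulated with 50 uM sodium nitroprusside for 20 min at room temperature.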

Which “activity change, negative = inhibition” value does the source give for O=c1[nH]c(=S)[nH]c(-c2ccccc2)c1Cc1c(O)ccc2ccccc12 here?
Its value is 7.15% (inactive).

Which “activity change, negative = inhibition” value does the source give for C=C1C[C@@]23CC[C@H]4[C@@](C)(CCC[C@@]4(C)C(=O)O)[C@@H]2CC[C@]1(O)C3 here?
The value was -2.14% (inactive).

For CCCn1c(=O)c2[nH]c(C3CCCC3)nc2n(CCC)c1=O, which “activity change, negative = inhibition” value is on record?
The value was 0.234% (inactive).

With O=c1cc(-c2ccccc2)[nH]c2nc(Cl)ccc12 as the compound, how does the “activity change, negative = inhibition” value read?
The value was 14.7% (inactive).

With O=C1NC(=O)c2cc(Nc3ccccc3)c(Nc3ccccc3)cc21 as the compound, how does the “activity change, negative = inhibition” value read?
The value was -17.7% (inactive).

For NC(=O)CNCCC(c1ccccc1)c1ccccc1, which “activity change, negative = inhibition” value is on record?
The value was 0.947% (inactive).

For COc1ccccc1N1CCN(CCN(C(=O)c2ccc(F)cc2)c2ccccn2)CC1, which “activity change, negative = inhibition” value is on record?
Its value is -1.15% (inactive).

With CC#CCOC(=O)c1c(C)nc2sc3c(c2c1N)CCC(O)C3 (stereo unspecified) as the compound, how does the “activity change, negative = inhibition” value read?
Its value is -66.1% (inactive).

With Nc1ccc2c3c(cccc13)C(=O)NC2=O as the compound, how does the “activity change, negative = inhibition” value read?
The value was 3.36% (inactive).

For O=C(N[C@@H](Cc1ccccc1)C(=O)CCl)OCc1ccccc1, which Potency is on record?
The Potency was 3.29 µM (active).

For O=C(O)C1=CCCN(CCON=C(c2ccccc2)c2ccccc2)C1, which “activity change, negative = inhibition” value is on record?
Its value is 6.22% (inactive).

With CCCn1c(=O)c2[nH]c(-c3ccc(S(=O)(=O)O)cc3)nc2n(CCC)c1=O as the compound, how does the “activity change, negative = inhibition” value read?
Its value is -1.79% (inactive).

For O=C(O)Cc1c[nH]c2ccc(O)cc12, which “activity change, negative = inhibition” value is on record?
Its value is -0.137% (inactive).

Which “activity change, negative = inhibition” value does the source give for Clc1nccc2c1ccc1ccccc12 here?
The value was 1.91% (inactive).

Which “activity change, negative = inhibition” value does the source give for O=C(O)/C=C/c1ccc(O)c(O)c1 here?
The value was 2.58% (inactive).

For O=C(O)Cc1ccc(O)c(O)c1, which “activity change, negative = inhibition” value is on record?
The value was -2.49% (inactive).

With NCCCCN=C(N)N as the compound, how does the “activity change, negative = inhibition” value read?
The value was 7.47% (inactive).

Which “activity change, negative = inhibition” value does the source give for Cc1cccc(C)c1OCC(N)C(C)C (stereo unspecified) here?
The value was 5.32% (inactive).

For CNc1cc(NS(=O)(=O)c2ccc(N)cc2)nc(NC)n1, which “activity change, negative = inhibition” value is on record?
Its value is -1.38% (inactive).

For C#CC(N)CCC(=O)O (stereo unspecified), which “activity change, negative = inhibition” value is on record?
Its value is 4.01% (inactive).

Which “activity change, negative = inhibition” value does the source give for Nc1ccc(-c2nc3ccc(-c4nc5ccc(N)cc5[nH]4)cc3[nH]2)cc1 here?
Its value is -0.477% (inactive).

For CN[C@H](CC(=O)O)C(=O)O, which “activity change, negative = inhibition” value is on record?
Its value is 1.76% (inactive).

With CCCCCCCCCC[Si](C)(C)CCC(=O)NC(Cc1ccc(C)cc1)c1ccccc1 (stereo unspecified) as the compound, how does the “activity change, negative = inhibition” value read?
Its value is -0.143% (inactive).

Which “activity change, negative = inhibition” value does the source give for c1ccc2c(c1)CCC[C@H]2Nc1nc2ccccc2[nH]1 here?
The value was -1.62% (inactive).

Which “activity change, negative = inhibition” value does the source give for C[C@H](O)C(=O)C1=Nc2c(nc(N)[nH]c2=O)NC1 here?
The value was -0.561% (inactive).

With c1ccc(CN2CCC3(CCCc4ccccc43)CC2)cc1 as the compound, how does the “activity change, negative = inhibition” value read?
Its value is 41.9% (inactive).

Which “activity change, negative = inhibition” value does the source give for CC(C)NC[C@H](O)COc1cccc2ccccc12 here?
The value was 11.3% (inactive).

For C[C@H]1CC2C3CCC4=CC(=O)C=C[C@]4(C)[C@@]3(Cl)[C@@H](O)C[C@]2(C)[C@@]1(O)C(=O)CO (stereo partly specified), which “activity change, negative = inhibition” value is on record?
The value was 4.45% (inactive).

With OC1(c2ccc(Cl)cc2)CCN(Cc2c[nH]c3ccccc23)CC1 as the compound, how does the “activity change, negative = inhibition” value read?
The value was 1.91% (inactive).

For NC(Cc1cccc(-c2ccccc2CP(=O)(O)O)c1)C(=O)O (stereo unspecified), which “activity change, negative = inhibition” value is on record?
The value was 3.58% (inactive).

Which “activity change, negative = inhibition” value does the source give for CN1Cc2sccc2C(c2ccc(O)c(O)c2)C1 (stereo unspecified) here?
The value was -1.1% (inactive).

With CC(O)C(O)[C@H]1CNc2nc(N)[nH]c(=O)c2N1 (stereo partly specified) as the compound, how does the “activity change, negative = inhibition” value read?
The value was 7% (inactive).

With COc1ccc2c(c1)c(CC(=O)O)c(C)n2Cc1ccc(Cl)cc1 as the compound, how does the “activity change, negative = inhibition” value read?
Its value is 0.218% (inactive).

For Cn1c(=O)c2[nH]c(-c3ccc(S(=O)(=O)O)cc3)nc2n(C)c1=O, which “activity change, negative = inhibition” value is on record?
Its value is -2.16% (inactive).

Which “activity change, negative = inhibition” value does the source give for C[C@@]1(C2CCCC2)Cc2cc(OCC(=O)O)c(Cl)c(Cl)c2C1=O here?
Its value is -2.88% (inactive).

For CC(=O)/C(C)=N/O, which “activity change, negative = inhibition” value is on record?
Its value is -1.36% (inactive).

Which “activity change, negative = inhibition” value does the source give for CN1CCCC1CCOC(C)(c1ccccc1)c1ccc(Cl)cc1 (stereo unspecified) here?
Its value is 2.36% (inactive).

For CC(C)Cn1c(=O)n(C)c(=O)c2[nH]cnc21, which “activity change, negative = inhibition” value is on record?
Its value is 37.7% (inactive).
